Results filed as inconclusive are left out. Active and inactive are the calls of the source. Calls follow the shape of the dose curve; as a rule, active = well fitted inhibition curve with a large enough effect; inconclusive = small, poorly fitted or top-dose-only effect; inactive = flat fitted curve, though single readings scatter.
Potency is read from the fitted curve at half-maximal effect.

Chain of Ferritin light chain (Equus caballus) (P02791 2-175 limits assumed): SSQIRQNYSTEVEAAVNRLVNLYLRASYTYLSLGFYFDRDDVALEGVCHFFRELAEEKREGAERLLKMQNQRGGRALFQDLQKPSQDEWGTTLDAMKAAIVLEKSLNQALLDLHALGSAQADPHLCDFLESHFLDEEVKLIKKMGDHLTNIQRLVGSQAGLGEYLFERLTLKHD

The experiment has as its target Ferritin light chain (Equus caballus) (UniProt P02791). Briefly: Confirmation Assay for Identification of Novel General Anesthetics. Also: nearly all actives have a fitted effect of over 40% in size. Conditions: apoferritin 1-aminoanthracene fluorescence displacement. The source says:
Anesthetic development has remained a largely empirical process. There are growing concerns about the cognitive effects of known general anesthetics and acceleration of the onset of neurodegenerative disease. The compounds' toxicity and multiple specific binding targets in the mammalian brain [4] has made them less attractive as drug leads. In this assay, a GABAergic mimetic model system, apoferritin and a profluorescent 1-aminoanthracene ligand (1-AMA), was used to construct a competitive binding assay for identification of novel general anesthetics. The assay was validated for 1-AMA using other known anesthetics, such as isoflurane (CID:3763) and propofol (CID: 4943), [6]. This particular BioAssay is a confirmation of followup compounds from primary screen AID:485281.
[1] S.L. Bianchi, T. Tran, C. Liu, S. Lin, Y. Li, J.M. Keller, R.G. Eckenhoff, and M.F. Eckenhoff, Brain and behavior changes in 12-month-old Tg2576 and nontransgenic mice exposed to anesthetics. Neurobiol Aging 29 (2008) 1002-10.
[2] Z. Xie, Y. Dong, U. Maeda, R.D. Moir, W. Xia, D.J. Culley, G. Crosby, and R.E. Tanzi, The inhalation anesthetic isoflurane induces a vicious cycle of apoptosis and amyloid beta-protein accumulation. J Neurosci 27 (2007) 1247-54.
[3] P. Honegger, and J.M. Matthieu, Selective toxicity of the general anesthetic propofol for GABAergic neurons in rat brain cell cultures. J Neurosci Res 45 (1996) 631-6.
[4] M.F. Eckenhoff, K. Chan, and R.G. Eckenhoff, Multiple specific binding targets for inhaled anesthetics in the mammalian brain. J Pharmacol Exp Ther 300 (2002) 172-9.
[5] C.A. Butts, J. Xi, G. Brannigan, A.A. Saad, S.P. Venkatachalan, R.A. Pearce, M.L. Klein, R.G. Eckenhoff, and I.J. Dmochowski, Identification of a fluorescent general anesthetic, 1-aminoanthracene. Proc Natl Acad Sci U S A 106 (2009) 6501-6.
[6] W.A. Lea, J. Xi, A. Jadhav, L. Lu, C.P. Austin, A. Simeonov, and R.G. Eckenhoff, A high-throughput approach for identification of novel general anesthetics. PLoS One 4 (2009) e7150.
Source: NIH Chemical Genomics Center [NCGC]
Assay Submitter: Roderic Eckenhoff, University of Pennsylvania
Screening Center PI: Christopher P. Austin, NIH
Probe Development: NIH Chemical Genomics Center [NCGC]
Three uL of reagents (free 1-AMA (50% saturated solution of 1-aminoanthracene
in PBS) in columns 3, 4 as negative control and 1-AMA/apoferritin mixture (10 uM horse-spleen apoferritin in 50% saturated 1-aminoanthracene in PBS) in columns 1, 2, 5-48) was dispensed into 1536-well Greiner black assay plates. Compounds (23 nL) were transferred via Kalypsys pintool equipped with 1,536-pin array (10 nL slotted pins, V&P Scientific, San Diego, CA). Titration of the positive control, propofol, were delivered via pin transfer from separate control plates to the 2nd column of each assay plate. The starting concentration of the control, dissolved in DMSO, was at 160 mM, followed by two-fold dilution points in duplicate, for a total of 16 concentrations. The plates were incubated for 10 min at room temperature, and then read on an EnVision HTS multilabel reader (Perkin-Elmer, Waltham, MA) (end point read, 3 min/plate) using Fura2 BFP excitation filter (380 nm, bandwidth 10 nm) and fluorescein emission filter (535 nm, bandwidth 25 nm) set. A LANCE/DELFIA dichroic mirror with a cutoff wavelength at 400 nm was used to maximize signal accuracy and strength. Vehicle-only plates, with DMSO being pin-transferred to the entire column 5-48 compound area, were inserted uniformly at the beginning and the end of each library in order to monitor for and record any shifts in the background. Activity was computed as the normalized fluorescence response relative to free 1-AMA and 1-AMA/apoferritin complex values. Concentration-effect relationships were derived by using curve fitting algorithms developed in-house (http://ncgc.nih.gov/pub/openhts/). […]
Take `CCN(CC)C(=O)Oc1ccc(Cl)c2ccccc12`: the Potency was 31.6 µM (active). As to `CC(C(=O)c1cn(C)c2ccccc12)c1ccccc1` (configuration not stated), the Potency was 35.5 µM (active). The result for `c1ccc(C2CC3CC4(CCCC4)N2O3)cc1` (configuration not stated) reads 7.94 µM (active). On to `O=C(COC(=O)Cc1ccccc1)NC12CC3CC(CC(C3)C1)C2`, for which the Potency was 14.1 µM (active). `O=C1C(c2ccccc2)=C(N2CC2)c2ccccc21`: the Potency is 35.5 µM (active). Regarding `Nc1ccc(Oc2cccc(Oc3ccc(N)cc3)c2)cc1`, the Potency is 31.6 µM (active). As for `O=C(Cn1nc(-c2ccccc2)ccc1=O)N1CCC2(CC1)OCCO2`, the Potency was 15.8 µM (active).

The record behind these values is PubChem BioAssay AID489008 (National Center for Advancing Translational Sciences (NCATS), 2010).
